PubChem BioAssay (NCI)
Compounds without any hit were thinned out: in the full panel of roughly 79,000, 15% have a hit. The source made the active and inactive calls. Rule as the data show it: active = growth inhibition above about 70%; inactive = the rest.

Columns and labels:
[1] = NCI Yeast Anticancer Drug Screen. Data for the rad52 strain (AID 147);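 also: 0% = growth of vehicle-treated control cultures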; details: S. cerevisiae rad52 mutant growth inhibition, active compounds read high
In short: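 The repair-mutant yeast strain was incubated with compounds, then growth was read and inhibition derived relative to vehicle.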

[2] = NCI Yeast Anticancer Drug Screen. Data for the wt1 strain (AID 149);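 also: 0% = growth of vehicle-treated wt1 cultures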; details: S. cerevisiae wt1 strain (SPY 50644) growth inhibition, active compounds read high
In short: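 Growth inhibition read against vehicle controls after compound exposure of the wt1 yeast strain.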

[3] = NCI Yeast Anticancer Drug Screen. Data for the rad50EPP+ strain (AID 151);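 also: 0% = growth of vehicle-treated control cultures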; details: S. cerevisiae rad50 mutant strain, active compounds read high
In short: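 Vehicle-normalised growth inhibition; rad50EPP+ yeast strain, altered in DNA damage repair, compound-treated.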

[4] = NCI Yeast Anticancer Drug Screen. Data for the mgt1 strain (AID 153); details: S. cerevisiae mgt1 mutant growth inhibition, active compounds read high
In short: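 Vehicle-normalized growth inhibition is determined in mgt1 yeast, a strain selected for a defined alteration in DNA repair or cell cycle control.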

[5] = NCI Yeast Anticancer Drug Screen. Data for the rad50 strain (AID 155);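 also: 0% = growth of vehicle-only cultures of the same strain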; details: S. cerevisiae rad50 strain growth inhibition, active compounds read high
In short: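 Readout: growth inhibition relative to vehicle-treated cultures. Compound exposure was carried out in a genetically defined yeast strain deficient in DNA damage repair.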

[6] = NCI Yeast Anticancer Drug Screen. Data for the mec2-1 strain (AID 157); details: S. cerevisiae mec2-1 strain, active compounds read high
In short: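 Mutant yeast (mec2-1) grown with compound; growth inhibition relative to vehicle control reported.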

[7] = NCI Yeast Anticancer Drug Screen. Data for the rad14 strain (AID 159);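 also: 0% = growth of vehicle-treated control cultures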; details: S. cerevisiae rad14 strain growth inhibition, active compounds read high
In short: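 Growth inhibition vs vehicle controls; genetically altered yeast strain (DNA damage repair defect) treated with test compounds.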

[8] = NCI Yeast Anticancer Drug Screen. Data for the sgs1 mgt1 strain (AID 161);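 also: 0% = growth of cultures given vehicle only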; details: S. cerevisiae sgs1 mgt1 strain, active compounds read high
In short: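 This yeast growth screen uses a strain with defined DNA-repair lesions; compound-treated growth is compared with vehicle-treated growth.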

[9] = NCI Yeast Anticancer Drug Screen. Data for the CLN2oe strain (AID 163);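 also: 0% = growth of vehicle-only control cultures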; details: S. cerevisiae CLN2oe strain, active compounds read high
In short: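 Compounds are applied to yeast harbouring a defined cell-cycle control change; reduced growth compared with vehicle-treated controls gives the value.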

[10] = NCI Yeast Anticancer Drug Screen. Data for the cln2 rad14 strain (AID 165);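 also: 0% = growth equal to vehicle treated cultures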; details: S. cerevisiae cln2 rad14 strain, active compounds read high
In short: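 Readout is yeast growth inhibition versus vehicle-treated controls, using a strain with cln2 and rad14 alterations exposed to compound.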

[11] = NCI Yeast Anticancer Drug Screen. Data for the bub3 strain (AID 167); details: S. cerevisiae bub3 mutant strain, active compounds read high
In short: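 Readout: yeast growth inhibition, expressed relative to vehicle-only wells. The test organism is a mutant strain from a panel with lesions in DNA repair or checkpoint genes.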

[12] = NCI Yeast Anticancer Drug Screen. Data for the wt2 strain (AID 169);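 also: 0% = growth of vehicle-treated yeast cultures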; details: S. cerevisiae wt2 strain growth inhibition, active compounds read high
In short: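 Against vehicle-treated controls, the growth of yeast exposed to each compound was compared, and the inhibition was recorded.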

[13] = NCI Yeast Anticancer Drug Screen. Data for the mlh1 strain (AID 171);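 also: 0% = growth of vehicle-treated control cultures of the same strain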; details: S. cerevisiae mlh1 strain growth inhibition, active compounds read high
In short: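 Measured: yeast growth. Reference: vehicle-treated controls. Organism: strain with a defined alteration affecting DNA damage repair or cell cycle control, treated with compound.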

[14] = NCI Yeast Anticancer Drug Screen. Data for the sgs1 strain (AID 173);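 also: 0% = growth of vehicle-only control cultures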; details: S. cerevisiae sgs1 mutant, active compounds read high
In short: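 Each compound was added to cultures of the altered yeast strain. Growth was recorded, and inhibition was derived by comparison with vehicle controls.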

[15] = NCI Yeast Anticancer Drug Screen. Data for the mlh1 rad18 strain (AID 175); details: S. cerevisiae mlh1 rad18 strain growth inhibition, active compounds read high
In short: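 Genetically defined yeast (DNA repair-deficient) exposed to compounds; growth inhibition determined relative to vehicle.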

[16] = NCI Yeast Anticancer Drug Screen. Data for the rad18 strain (AID 177); details: S. cerevisiae rad18 mutant growth inhibition, active compounds read high
In short: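 Vehicle-treated cultures served as the baseline for scoring compound-induced growth inhibition in DNA-repair-mutant yeast.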

[17] = at 5.0 µM (retest, dose inferred, filed as 0.5)
[18] = at 50.0 µM (retest, dose inferred, filed as 5.0)

Measured: growth inhibition

S=c1[nH]c2c(Cl)c(Cl)c(Cl)c(Cl)c2[nH]1
active: [1]; at 33.0 µM 97% | [1]; at 100.0 µM 94% | [2]; at 33.0 µM 98% | [2]; at 100.0 µM 96% | [3]; at 11.0 µM 81% | [3]; at 33.0 µM 96% | [3]; at 100.0 µM 95% | [4]; at 11.0 µM 78% | [4]; at 33.0 µM 99% | [4]; at 100.0 µM 93% | [5]; at 33.0 µM 98% | [5]; [18] 92% | [5]; at 50.0 µM 90% | [5]; at 100.0 µM 96% | [6]; at 33.0 µM 98% | [6]; [18] 98% | [6]; at 50.0 µM 91% | [6]; at 100.0 µM 96% | [7]; at 33.0 µM 99% | [7]; at 100.0 µM 96% | [8]; [18] 97% | [9]; at 33.0 µM 97% | [9]; at 100.0 µM 95% | [10]; [18] 95% | [11]; at 33.0 µM 98% | [11]; [18] 95% | [11]; at 100.0 µM 95% | [12]; at 33.0 µM 96% | [12]; at 100.0 µM 96% | [13]; at 11.0 µM 75% | [13]; at 33.0 µM 98% | [13]; at 100.0 µM 94% | [14]; at 33.0 µM 97% | [14]; at 100.0 µM 96% | [15]; [18] 95% | [15]; at 50.0 µM 90.5% | [16]; at 33.0 µM 97% | [16]; at 100.0 µM 95%
inactive: [1]; at 1.2 µM 13% | [1]; at 3.7 µM 6% | [1]; at 11.0 µM 45% | [2]; at 1.2 µM 16% | [2]; at 3.7 µM -4% | [2]; at 11.0 µM 33% | [3]; at 1.2 µM 13% | [3]; at 3.7 µM 20% | [4]; at 1.2 µM 9% | [4]; at 3.7 µM 15% | [5]; at 1.2 µM -5% | [5]; at 3.7 µM -2% | [5]; [17] 33% | [5]; at 11.0 µM 59% | [6]; at 1.2 µM -28% | [6]; at 3.7 µM -11% | [6]; [17] 44% | [6]; at 11.0 µM 48% | [7]; at 1.2 µM -11% | [7]; at 3.7 µM 4% | [7]; at 11.0 µM 50% | [8]; [17] -10% | [9]; at 1.2 µM 9% | [9]; at 3.7 µM 3% | [9]; at 11.0 µM 48% | [10]; [17] 61% | [11]; at 1.2 µM -5% | [11]; at 3.7 µM 4% | [11]; [17] 44% | [11]; at 11.0 µM 66% | [12]; at 1.2 µM -12% | [12]; at 3.7 µM -3% | [12]; at 11.0 µM 24% | [13]; at 1.2 µM 2% | [13]; at 3.7 µM 22% | [14]; at 1.2 µM -3% | [14]; at 3.7 µM 10% | [14]; at 11.0 µM 54% | [15]; [17] 26% | [16]; at 1.2 µM 5% | [16]; at 3.7 µM 12% | [16]; at 11.0 µM 42%

N#C/C(=C1C=C(Br)/C(=N\O)C=C\1Cl)c1cccc2ccccc12
inactive: [1]; at 1.2 µM 15% | [1]; at 3.7 µM 16% | [2]; at 1.2 µM -1% | [2]; at 3.7 µM 4% | [3]; at 1.2 µM 18% | [3]; at 3.7 µM 36% | [3]; at 11.0 µM 63% | [3]; at 33.0 µM 55% | [4]; at 1.2 µM 11% | [4]; at 3.7 µM 4% | [5]; at 1.2 µM 28% | [5]; at 3.7 µM 44% | [6]; at 1.2 µM 2% | [6]; at 3.7 µM 18% | [7]; at 1.2 µM -14% | [7]; at 3.7 µM -10% | [7]; at 11.0 µM 55% | [8]; [17] 5% | [9]; at 1.2 µM -15% | [9]; at 3.7 µM 27% | [9]; at 11.0 µM 63% | [10]; [17] 25% | [11]; at 1.2 µM 33% | [11]; at 3.7 µM 49% | [11]; [17] 59% | [12]; at 1.2 µM 0% | [12]; at 3.7 µM 7% | [13]; at 1.2 µM -37% | [13]; at 3.7 µM -11% | [13]; at 11.0 µM 58% | [14]; at 1.2 µM 15% | [14]; at 3.7 µM 18% | [16]; at 1.2 µM 0% | [16]; at 3.7 µM 12%
active: [1]; at 11.0 µM 94% | [1]; at 33.0 µM 93% | [1]; at 100.0 µM 95% | [2]; at 11.0 µM 84% | [2]; at 33.0 µM 86% | [2]; at 100.0 µM 96% | [3]; at 100.0 µM 88% | [4]; at 11.0 µM 79% | [4]; at 33.0 µM 85% | [4]; at 100.0 µM 97% | [5]; [17] 99% | [5]; at 11.0 µM 91% | [5]; at 33.0 µM 87% | [5]; [18] 98% | [5]; at 50.0 µM 89.2% | [5]; at 100.0 µM 94% | [6]; [17] 100% | [6]; at 11.0 µM 89% | [6]; at 33.0 µM 91% | [6]; [18] 98% | [6]; at 50.0 µM 90.7% | [6]; at 100.0 µM 94% | [7]; at 33.0 µM 70% | [7]; at 100.0 µM 96% | [8]; [18] 96% | [9]; at 33.0 µM 86% | [9]; at 100.0 µM 93% | [10]; [18] 95% | [11]; at 11.0 µM 94% | [11]; at 33.0 µM 93% | [11]; [18] 93% | [11]; at 100.0 µM 95% | [12]; at 11.0 µM 87% | [12]; at 33.0 µM 90% | [12]; at 100.0 µM 97% | [13]; at 33.0 µM 79% | [13]; at 100.0 µM 94% | [14]; at 11.0 µM 82% | [14]; at 33.0 µM 92% | [14]; at 100.0 µM 95% | [15]; [17] 100% | [15]; [18] 98% | [15]; at 50.0 µM 89.3% | [16]; at 11.0 µM 91% | [16]; at 33.0 µM 89% | [16]; at 100.0 µM 95%
